This passage reports Inhibition results from ChEMBL document CHEMBL1157539, “Thousands of chemical starting points for antimalarial lead identification” (Nature, 2010).

Broadly, the Inhibition is the percentage by which the read-out fell short of the control.

The assay deals with HepG2. The assay can be described thus: GSK_TCMDC: Percent inhibition of human HepG2 cell line. Test compounds present at 10uM. The format is functional.
In turn, `CC(=O)Nc1csc(-c2cnc(/C=C(\C)C[C@@H]3OC[C@H](C[C@@H]4O[C@H]4[C@@H](C)[C@H](C)O)[C@@H](O)[C@H]3O)o2)c1` gave an Inhibition of 1%.
The same measure for `O=C(O)C(F)(F)F.O=c1cc(N2CCNCC2)c(Cl)nn1Cc1ccc(NS(=O)(=O)c2ccc(Oc3ccccc3)cc2)cc1`: 3%.
The molecule `O=C(/C=C/c1ccc(Cl)c(Cl)c1)NCCCCCN1CCCC(C(=O)Nc2ccc(Cl)c(Cl)c2)C1` (stereo not given) displayed an Inhibition of 53%.
With `COc1ccc2nccc([C@@H](O)CN3CCC(NC(=O)/C=C/c4ccnc5ccccc45)CC3)c2c1`, the Inhibition is listed as 19%.
Consider `CCC(C)NS(=O)(=O)c1ccc2nc(Nc3ccc(C)cc3)n(C3CCCCC3C)c2c1` (stereo not given), for which the Inhibition is on record as 1%.
As for `O=C(CCc1c[nH]cn1)Nc1cccc(-c2ccc(-c3nc4ccccc4[nH]3)cc2)c1`, the Inhibition is on record as 24%.
Next, `CCC(C)(C)c1ccc(Oc2ccc(NC(=O)Nc3ccc(Cl)c(Cl)c3)cc2)cc1`: 13%; `c1ccc(-c2cccc(-c3ccccn3)n2)nc1` [TERPYRIDINE]: 45%; `CSc1ccc(CN2CCC(NC(=O)c3ccc(-c4cccc(C(F)(F)F)c4)s3)CC2)cc1.O=C(O)C(F)(F)F`: 68%.
Next, `COc1ccc(-c2cncc(-c3ccc(OC)c(OC)c3)n2)cc1OC.Cl`: 6%; `CC(NCCC1CCC(NC(=O)N[C@H](C)C(O)(c2ccccc2)c2ccccc2)CC1)c1cccc2ccccc12` (stereo not given in full): 43%.
Next, `COc1ccc2nc(-c3ccccc3)cc(NCCN(C)C)c2c1`: 0%; `Cc1cccc2nc(-c3ccc(-c4ccc(NC(=O)Nc5cccc(C#N)c5)cc4)cc3)[nH]c12`: 28%; `Cc1cccc2nc(-c3cccc(-c4cccc(CNCc5cccc(N)c5)c4)c3)[nH]c12.O=C(O)C(F)(F)F`: 14%.
In turn, `COc1cccc(NC(=O)c2nc(N3CCN(c4ccncc4)CC3)ccc2Cl)c1.O=C(O)C(F)(F)F` had an Inhibition of 14%.
The same measure for `CCC/C=C/c1c(CNCCCNc2cc(=O)c3ccccc3[nH]2)sc(CC)c1Br.Cl`: 8%.
Molecule `Cc1ccc(C)c(NC(=O)NC2CCN(c3ccnc(Nc4ccc(F)cc4)n3)C2)c1` (stereo not given) had an Inhibition of 0%.
The same measure for `Cc1nc2ccc(-c3ccc(OC(F)(F)F)cc3)cc2c(O)c1C#N`: 0%.
Next, `O=C(/C=C/c1ccc(Cl)c(Cl)c1)NCCCCCN1CCC(CCNC(=O)/C=C/c2cc(C(F)(F)F)ccc2F)CC1`: 25%; `COc1ccc(-c2ccc(CN(C)C3CCC(NC(=O)c4cc5ccccc5[nH]4)CC3)cc2)cn1` (stereo not given): 31%.
Take `Cc1ccc(NC(=O)c2ccc3ncccc3c2)cc1OC1CCN(Cc2ccc(F)cc2)CC1.O=C(O)C(F)(F)F`: the Inhibition is given as 6%.
In turn, `COc1ccc(CNCCCCCNCc2ccc(Cl)c(Cl)c2)cc1Cl` returned an Inhibition of 42%.
The same measure for `O=C(/C=C/c1ccc(Cl)c(Cl)c1)NC1CCC(CN2CCC(c3nc4ccccc4n3CCCO)CC2)CC1` (stereo not given): 28%.
The same measure for `Cc1ccc(NC(=O)c2cccc(C#N)c2)cc1-c1ccc(C(=O)Nc2ccncc2)cc1`: 38%; for `Nc1nc(N)c2cc(S(=O)(=O)c3ccc4ccccc4c3)ccc2n1`: 14%.
The same measure for `Cl.Nc1nc(N)c2c(ccc3c2cnn3S(=O)(=O)N2CCCC2)n1`: 70%; for `Cc1cnc(C(=O)Nc2cccc(-c3cccc(-c4nc5cc(F)ccc5[nH]4)c3)c2)cn1`: 25%; for `CN(CCN)Cc1cccc(-c2ccc(-c3nc4cc(C(F)(F)F)ccc4[nH]3)s2)c1.O=C(O)C(F)(F)F`: 27%.
`CCn1c(-c2nonc2N)nc2c(-c3cccc(NC(=O)Nc4ccc(Cl)cc4)c3)ncc(OCCCN)c21.O=C(O)C(F)(F)F` showed an Inhibition of 26%.
Next, `CCNc1cc(C)nc(Nc2ccc(F)cc2)n1`: 1%; `COc1ccc(C(=O)CCC(=O)N(Cc2ccc(-c3ccc(CNCCc4ccccc4)cn3)cc2)C(C)CN(C)C)cc1F.O=C(O)C(F)(F)F` (stereo not given): 20%.
`c1ccc(Oc2ccc(Nc3ccnc4cc(-c5ccc(CN6CCOCC6)o5)ccc34)cc2)nc1` came in with an Inhibition of 5%.
Next, `COc1ccc2nccc(NC(=O)CNCc3ccc(-c4ccccc4)cc3)c2c1`: 11%; `NS(=O)(=O)c1cncc(-c2ccc3nccc(-c4cn[nH]c4)c3n2)c1`: 33%.
In the case of `Cc1cccc2nc(-c3ccc(-c4cccc(NC(=O)C(=O)c5cccn5C)c4)cc3)[nH]c12`, the Inhibition is recorded as 30%.
Next, `CCNc1cc(C)nc(Nc2ccccc2)n1`: 16%; `Cc1cccc(NC(=O)c2cnc(N3CCN(c4ccncc4)CC3)c(Cl)c2)c1.O=C(O)C(F)(F)F`: 36%; `Cc1ccc(NC(=O)N2CCC(n3c(-c4ccccc4)nc4cccnc43)CC2)cc1F`: 23%.
Take `COc1cc2c(cc1S(=O)(=O)c1ccc(NC(=O)c3cccc(C(F)(F)F)c3)cc1)CCN(C)CC2`: the Inhibition is 18%.
`O=C(NC1CCC(N2CCC(O)(c3ccc(F)cc3)CC2)CC1)c1cc2ccccc2[nH]1` (stereo not given): the Inhibition was determined as 9%.
